The values that follow come from PubChem BioAssay (NCATS).

Results filed as inconclusive are left out. A call without a number means that no potency is given here. Calls of active or inactive are those of the source. Calls follow the shape of the dose curve; as a rule, active = well fitted curve in the direction sought with a large enough effect; inconclusive = small, poorly fitted or top-dose-only effect, or another doubt; inactive = no such curve, though single readings can be large; an effect the other way counts as inactive or inconclusive.

Assay [1] addresses Aldehyde dehydrogenase, mitochondrial (Homo sapiens) (UniProt P05091). Description: qHTS for Inhibitors of the Aldehyde Dehydrogenase Family (ALDH2) Primary screen (AID 2061308). Also: nearly all actives have a fitted effect of over 55% in size.
Assay [2] concerns the target Retinaldehyde dehydrogenase 3 (Homo sapiens) (UniProt P47895). Description: qHTS for Inhibitors of the Aldehyde Dehydrogenase Family (ALDH1A3) Primary screen (AID 2061315).

Take `Cc1ccc(CSc2nnc(-c3cccc4ccccc34)o2)cc1`: the Potency result in assay [1] and in assay [2] was “inactive” each time.
Regarding `O=C(Cc1ccc(Cl)c(Cl)c1)Nc1ccc([S+](=O)([O-])Nc2cccc([N+](=O)[O-])c2)cc1`, the Potency result in assay [1] and in assay [2] was “inactive” in each case.
For the molecule `Cc1nc(NCc2ccccc2)c2nc(-c3ccccc3)n(CCCN3CCCCC3C)c2n1` (stereo not drawn), the Potency result in assay [1] and in assay [2] was “inactive” throughout.
`CCCn1c(-c2ccc(F)cc2)nc2c(N3CCN(C)CC3)nc(C)nc21`: the Potency result in assay [1] and in assay [2] was “inactive” throughout.
Turning to `Cc1cc(C)n2ncc(C(=O)Nc3ccccc3Sc3ccccc3)c2n1`, the Potency result in assay [1] and in assay [2] was “inactive” each time.
On to `CNc1nnc(-c2cccc3ccccc23)s1`, for which the Potency entry in assay [1] and in assay [2] was “inactive” throughout.
In the case of `CC(=O)c1ccccc1-c1ncc(C)c(NCc2ccc(-c3cccnc3)cc2)n1`, the Potency entry in assay [1] and in assay [2] was “inactive” in each case.
Take `CN(C)[C@@H]1CCN(c2cccc(Nc3nn4c(=O)c5ccccc5nc4s3)c2)C1`: the Potency entry in assay [1] and in assay [2] was “inactive” each time.
With `O=S(=O)(Nc1nccs1)c1ccc(NCc2cccc(Cl)c2O)cc1`, the Potency result in assay [1] and in assay [2] was “inactive” throughout.
On to `Cc1ccc(NS(=O)(=O)c2ccc3[nH]c(=O)[nH]c3c2)cc1C`, for which the Potency entry in assay [1] and in assay [2] was “inactive” throughout.
On to `O=C(Nc1ccc(Cl)c(Cl)c1)Nc1nnc(N2CCNCC2)s1`, for which the Potency entry in assay [1] and in assay [2] was “inactive” each time.
With `Cc1cc2c(s1)c1cnn(Cc3ccc(C(C)(C)C)cc3)c(=O)c1n2C`, the Potency entry in assay [1] and in assay [2] was “inactive” throughout.
Consider `O=C(Cn1nc(-c2ccc3c(c2)OCO3)ccc1=O)NCCc1ccccc1`, for which the Potency result in assay [1] and in assay [2] was “inactive” in each case.
For `CC(=O)Nc1cccc([S+](=O)([O-])N2CCCN([S+](=O)([O-])c3cccc(NC(C)=O)c3)CC2)c1`, the Potency result in assay [1] and in assay [2] was “inactive” each time.
With `O=c1c2[nH]c3ccsc3c2cnn1Cc1ccccc1F`, the Potency result in assay [1] and in assay [2] was “inactive” each time.
In the case of `CC(C)Nc1cccc(S(=O)(=O)N2CCCN(S(=O)(=O)c3ccc4c(c3)OCCO4)CC2)c1`, the Potency entry in assay [1] and in assay [2] was “inactive” throughout.
As for `O=[S+]([O-])(c1ccc2c(c1)OCCO2)N1CCN([S+](=O)([O-])c2c(F)cc(Br)cc2F)CC1`, the Potency entry in assay [1] and in assay [2] was “inactive” in each case.
Regarding `COC(=O)C1=CO[C@@H](O[C@@H]2O[C@H](CO)[C@@H](O)[C@H](O)[C@H]2O)[C@H]2[C@@H]1[C@H](O)[C@H](O)[C@]2(C)O`, the Potency entry in assay [1] and in assay [2] was “inactive” each time.
In the case of `O=C(Nc1ccc(F)c(C(F)(F)F)c1)Nc1nnc(-c2cccnc2)s1`, the Potency result in assay [1] and in assay [2] was “inactive” in each case.
On to `CCCn1c(-c2ccc(F)cc2)nc2c(N(C)CCN(C)C)nc(C)nc21`, for which the Potency entry in assay [1] and in assay [2] was “inactive” throughout.
As for `Cc1cc(C)nc(NC(=S)N2CCN(c3ccc(F)c(F)c3F)CC2)c1`, the Potency entry in assay [1] and in assay [2] was “inactive” each time.
Consider `O=S(=O)(NCC1CCC(NS(=O)(=O)c2c(F)cccc2F)CC1)c1ccc2c(c1)OCCO2` (stereo not drawn), for which the Potency result in assay [1] and in assay [2] was “inactive” in each case.
Regarding `CC(=O)Nc1sc2c(c1C#N)CCN(C(C)C)C2`, the Potency entry in assay [1] and in assay [2] was “inactive” each time.
Regarding `CC(Cc1cnccn1)Nc1cnc2c(O)ccc(C(=O)O)c2c1` (stereo not drawn), the Potency result in assay [1] and in assay [2] was “inactive” each time.
`COc1cccc(C2c3c(ncn(-c4ccccn4)c3=N)Oc3ccc4ccccc4c32)c1` (stereo not drawn): the Potency result in assay [1] and in assay [2] was “inactive” throughout.
`N#CCC(C1CCCC1)n1cc(-c2ncnc3[nH]ccc23)cn1` (stereo not drawn): the Potency result in assay [1] and in assay [2] was “inactive” each time.
On to `COC(=O)c1ccc(Nc2nc(-c3ccncc3)nc3ccccc23)cc1OC`, for which the Potency result in assay [1] and in assay [2] was “inactive” in each case.
Turning to `O=C(OCC#CCSc1nnc(-c2cccc3ccccc23)o1)c1ccccc1`, the Potency entry in assay [1] and in assay [2] was “inactive” throughout.
As for `O=C(NCCc1nc2ccccc2n1CCOc1ccc(F)cc1)C1CCCCC1`, the Potency entry in assay [1] and in assay [2] was “inactive” in each case.
As to `FC1(F)Oc2ccc(-c3ccc4ncnc(NCc5cccs5)c4c3)cc2O1`, the Potency entry in assay [1] and in assay [2] was “inactive” each time.
With `Cc1ccc(NS(=O)(=O)c2cc3c(cc2Cl)CCC(=O)N3)cc1Cl`, the Potency result in assay [1] and in assay [2] was “inactive” in each case.
For the molecule `Cc1ccc(NS(=O)(=O)c2ccc3c(c2)N(C)CCO3)cc1C`, the Potency entry in assay [1] and in assay [2] was “inactive” each time.
In the case of `CC(=O)c1ccc(N2CCN(S(=O)(=O)c3ccc4c(c3)CCC(=O)N4)CC2)cc1`, the Potency result in assay [1] and in assay [2] was “inactive” throughout.
As for `COc1ccc(C2Nc3ccccc3C(=O)N2Cc2cccs2)cc1COc1c(C)cc(NC(C)=O)cc1C` (stereo not drawn), the Potency entry in assay [1] and in assay [2] was “inactive” each time.
Consider `C=C[C@H](/C=C\c1ccc(O)cc1)c1ccc(O)cc1`, for which the Potency entry in assay [1] and in assay [2] was “inactive” in each case.
In the case of `Cc1cc2c(s1)c1cnn(Cc3c(F)c(F)c(C)c(F)c3F)c(=O)c1n2C`, the Potency entry in assay [1] and in assay [2] was “inactive” in each case.
For the molecule `Cc1cnc(-c2ccccc2C2CC2)nc1NCc1ccc(-c2cccnc2)cc1`, the Potency entry in assay [1] and in assay [2] was “inactive” throughout.
Regarding `CCCn1c(C)nc2c(NCCCCN(C)C)nc(C)nc21`, the Potency entry in assay [1] and in assay [2] was “inactive” each time.
`COc1ccc(CCNC(=O)Cn2nc(-c3ccc(C)cc3)ccc2=O)cc1OC`: the Potency result in assay [1] and in assay [2] was “inactive” in each case.
